# About 83,000 compounds went through this panel and 20% of them were active in at least one assay; those are over-represented in the sample as a whole.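 Interpretation: 100, growth as untreated; towards 0, rising growth inhibition; 0, no net growth; 0 to -100, cell death. Compounds scoring below 10 were considered active.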 Unmarked numbers belong to inactive results. The source made the active and inactive calls.
# Experiments:
# Assay in all cases: NCI-60 one-dose screen, 48 h (100 = growth as untreated, 0 = no growth, -100 = all killed)
# Details in all cases: 10 µM
# [1] = system: NCI-H23 lung
# [2] = system: NCI-H226 lung
# [3] = system: NCI-H322M lung
# [4] = system: HOP-62 NSCLC
# [5] = system: NCI-H460 lung
# [6] = system: NCI-H522 lung
# [7] = system: A549/ATCC NSCLC
# [8] = system: 786-0 renal
# [9] = system: COLO 205 colon
# [10] = system: DU-145 prostate
# [11] = system: K-562 leukemia
# [12] = system: MALME-3M melanoma
# [13] = system: MDA-MB-231 breast
# [14] = system: RXF 393 renal
# [15] = system: SF-268 CNS
# [16] = system: SF-295 CNS
# [17] = system: SF-539 CNS
# [18] = system: UACC-257 melanoma
# [19] = system: M14 melanoma
# [20] = system: HCT-15 colon
Compound,growth [1],growth [2],growth [3],growth [4],growth [5],growth [6],growth [7],growth [8],growth [9],growth [10],growth [11],growth [12],growth [13],growth [14],growth [15],growth [16],growth [17],growth [18],growth [19],growth [20]
COc1ccc(/C=C2/CN(C(=O)c3ccccc3F)C/C(=C\c3ccc(OC)cc3)C2=O)cc1,73.6%,57.8%,82.9%,75.8%,94%,38.3%,63.2%,56.9%,59.1%,42.1%,2.77% (active),62.1%,70.5%,12.5%,51.5%,50.1%,93.1%,71.2%,1.05% (active),18.2%
C=C1c2c(C)nn(-c3ccc(OC)cc3)c2N(C)C23C[C@@H]1C1(C)c4c(C)nn(-c5ccc(OC)cc5)c4N(C)C(C)(C[C@H]12)C3 (stereo not given in full),33.7%,48.7%,62.4%,59.9%,6.82% (active),47.4%,15.4%,54.3%,23.6%,56.2%,15.5%,53.9%,39.7%,67.9%,36.8%,101%,62.5%,26.8%,40%,26.3%
COc1ccc(N=C2C(=Nc3ccc(OC)cc3)N(c3ccc(N(C)C)cc3)C(=S)N2c2ccc(OC)cc2)cc1,90.9%,104%,90.3%,64.3%,85%,84.8%,90.4%,12.3%,109%,85.7%,61.9%,72.9%,90.2%,106%,90.2%,2.47% (active),54.2%,76.1%,65.3%,74.4%
COc1cc(-c2cc(/C=C/C(=O)c3ccc(F)c(F)c3)[nH]n2)cc(OC)c1OC,55.9%,65.6%,74.1%,78.7%,58.1%,47.4%,36.4%,80.5%,61.4%,72.9%,29.8%,72.5%,49.7%,76.9%,61.7%,10.4%,65.6%,80.8%,67.9%,46.6%
Nc1c(C(=O)Nc2cccc(Br)c2)sc2nc3c(cc12)C(O)CCC3 (stereo not given),34.9%,68.6%,48.8%,38.1%,11.3%,-4.01% (active),30.1%,45.1%,-1.49% (active),-0.178% (active),7.52% (active),64.3%,44.2%,-22% (active),46.2%,33.9%,-21.2% (active),64.7%,12.8%,23.5%
CCCC(F)C(=O)O (stereo not given),105%,114%,90.9%,113%,106%,89.5%,92%,97.2%,108%,117%,97.6%,103%,111%,117%,107%,83.5%,102%,92.2%,97.5%,100%
O=[N+]([O-])c1cccc(-c2ncc(-c3ccc(Cl)cc3Cl)[nH]2)c1,104%,80%,131%,45.8%,84.1%,-14% (active),94.4%,66.8%,89.4%,40%,-23.6% (active),125%,67.7%,95%,54.4%,93.7%,101%,109%,5.51% (active),-89.7% (active)
O=C(N/N=C/c1ccccc1O)C(O)(c1ccccc1)c1ccccc1,64.1%,71.1%,46%,59%,27.4%,27.9%,52.8%,61.7%,35.5%,59.9%,52.9%,74%,60.5%,85.2%,46.8%,-12.8% (active),60.6%,68.6%,57.4%,32%
